Reference: PubChem BioAssay (Tox21)
Where “and” joins values, the source holds several entries; their conditions need not be identical. Equal entries are not always repeated. Inconclusive results are not listed. A structure can be active in one record and inactive in another. Calls of active or inactive are those of the source. Unless noted, calls come from the whole dose curve; as a rule, active = well fitted curve in the direction sought with a large enough effect in the repeat runs; inconclusive = weak or mixed curves; inactive = no such curve, though single readings can be large; an effect the other way counts as inactive or inconclusive.

What was measured:
[1] = A CellTox Green Cytotoxicity Assay to monitor cytotoxicity in HEK293 cells - 32 hour (AID 1224881); note: nearly all actives have a fitted effect of over 40% in size; note: potency is the fitted concentration of half-maximal effect
How it was run: (§1)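 Homogeneous no-lysis format: HEK293 cell suspension mixed with CellTox Green reagent, seeded, incubated 5 h at 37 C/5% CO2, then dosed by pintool with compound in DMSO.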

[2] = A CellTox Green Cytotoxicity Assay to monitor cytotoxicity in HepG2 cells - 0 hour (AID 1224882); note: nearly all actives have a fitted effect of over 35% in size
How it was run: (§2)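 Fluorescent DNA-binding dye, 600 HepG2 cells/well, 5 h preincubation then compound in DMSO; same plates read at 0–40 h, 37 C.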

[3] = A CellTox Green Cytotoxicity Assay to monitor cytotoxicity in HepG2 cells - 32 hour (AID 1224883); note: nearly all actives have a fitted effect of over 50% in size; note: potency is the fitted concentration of half-maximal effect
How it was run: as §2

[4] = A CellTox Green Cytotoxicity Assay to monitor cytotoxicity in HEK293 cells - 8 hour (AID 1224884); note: nearly all actives have a fitted effect of over 35% in size; note: potency is the fitted concentration of half-maximal effect
How it was run: as §1

[5] = qHTS RealTime-Glo MT Cell Viability Assay in HepG2 cells - 16 hour (AID 1224885); note: nearly all actives have a fitted effect of over 50% in size; note: potency is the fitted concentration of half-maximal effect
How it was run: (§3)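 HepG2 suspension premixed with RealTime-Glo reagents is plated at 600 cells per well and left 5 h at 37 C/5% CO2. Compounds in DMSO then go in, and bioluminescence reflecting viable cell number is recorded over 40 h.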

[6] = qHTS RealTime-Glo MT Cell Viability Assay in HEK293 cells - 8 hour (AID 1224887); note: top concentration of the series differs between compounds; nearly all actives have a fitted effect of over 50% in size
How it was run: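 Measured as luminescence from the same continuously cultured HEK293 wells at successive time points (0, 8, 16, 24, 32, 40 h) after compound addition. Reagent present from seeding; dosing at 5 h; incubation 37 C.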

[7] = A CellTox Green Cytotoxicity Assay to monitor cytotoxicity in HepG2 cells - 8 hour (AID 1224890); note: nearly all actives have a fitted effect of over 45% in size
How it was run: as §2

[8] = qHTS assay to identify small molecule antagonists of the estrogen receptor alpha (ER-alpha) signaling pathway using the BG1 cell line in the presence of 0.1 nM 17-beta-estradiol - cell viability counter screen (AID 1259241); note: nearly all actives have a fitted effect of over 40% in size; note: potency is the fitted concentration of half-maximal effect
How it was run: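 Live-cell protease activity (CellTiter-Fluor fluorescence, 30 min) was read in the same wells after VM7Luc4E2 cells had been exposed to compounds with 0.1 nM 17beta-estradiol for 22 hr at 37C.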

[9] = qHTS assay to identify small molecule antagonists of the androgen receptor (AR) signaling pathway using the MDA cell line in the presence of 0.5 nM R1881 - cell viability counter screen (AID 1259242); note: nearly all actives have a fitted effect of over 45% in size; note: potency is the fitted concentration of half-maximal effect
How it was run: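 Human breast carcinoma MDA-kb2 cells, cultured without CO2, receive compounds alongside 0.5 nM (final) R1881 agonist. After 16 hr at 37C, viability is taken as live-cell protease signal.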

[10] = target: Estrogen receptor (Homo sapiens) (UniProt P03372); assay: qHTS assay to identify small molecule antagonists of the estrogen receptor alpha (ER-alpha) signaling pathway using the BG1 cell line in the presence of 0.1 nM 17-beta-estradiol (AID 1259244); note: nearly all actives have a fitted effect of over 50% in size; note: potency is the fitted concentration of half-maximal effect
Sequence of Estrogen receptor (Homo sapiens) (P03372 whole entry, looked up): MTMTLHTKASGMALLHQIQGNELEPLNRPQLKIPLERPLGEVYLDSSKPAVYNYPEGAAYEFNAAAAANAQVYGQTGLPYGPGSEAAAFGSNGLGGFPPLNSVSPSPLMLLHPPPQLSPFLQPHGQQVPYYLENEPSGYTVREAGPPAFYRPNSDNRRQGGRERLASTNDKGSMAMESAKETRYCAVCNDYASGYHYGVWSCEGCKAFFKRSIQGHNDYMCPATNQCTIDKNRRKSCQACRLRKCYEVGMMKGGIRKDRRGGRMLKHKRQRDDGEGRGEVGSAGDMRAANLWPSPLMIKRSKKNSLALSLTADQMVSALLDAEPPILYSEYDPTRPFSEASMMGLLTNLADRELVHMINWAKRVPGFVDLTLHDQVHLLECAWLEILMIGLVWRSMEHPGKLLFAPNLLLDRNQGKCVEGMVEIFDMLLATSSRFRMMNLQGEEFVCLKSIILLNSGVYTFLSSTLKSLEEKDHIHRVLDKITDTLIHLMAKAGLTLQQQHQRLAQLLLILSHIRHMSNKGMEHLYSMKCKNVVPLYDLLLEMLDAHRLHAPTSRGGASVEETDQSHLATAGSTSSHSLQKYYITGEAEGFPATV
How it was run: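 Seeding of stripped-serum-adapted VM7Luc4E2 cells, 24 h attachment, compound transfer, then 0.1 nM final 17beta-estradiol; after 22 h incubation, ONE-Glo reagent and luminescence reading.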

[11] = qHTS assay to identify small molecule phospholipidosis (PLD) inducers (AID 1259344; active = well fitted curve in the direction sought with a large enough effect; an effect the other way counts as inactive or inconclusive; note: potency is the fitted concentration of half-maximal effect)
How it was run: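 Image-based: LipidTOX Red pit count/intensity per well and per cell; HepG2, 24 h compound at 37 C, PFA fixation, Hoechst counterstain.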

[12] = qHTS assay to identify small molecule HDAC inhibitors (AID 1259364); note: potency is the fitted concentration of half-maximal effect;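 note: wild-type HCT-116 cells with endogenous class I/II HDAC activity; nearly all actives have a fitted effect of over 45% in size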
How it was run: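 After a 2 hr compound incubation (37C, 5% CO2), HCT-116 cells seeded at 1,500/well the day before received HDAC-Glo reagent; signal read as luminescence after 30 min at room temperature.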

[13] = qHTS assay to identify small molecule HDAC inhibitors - cell viability counter screen (AID 1259365)
How it was run: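 HCT-116 (wild type), 1,500 cells/well, overnight 37C/5% CO2; compound in DMSO 2hr; CellTiter-Glo 30min RT; luminescence read.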

[14] = qHTS assay to identify small molecule agonists of the sonic hedgehog signaling (Shh) pathway - cell viability counter screen (AID 1259366); note: nearly all actives have a fitted effect of over 50% in size; note: potency is the fitted concentration of half-maximal effect
How it was run: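 CellTiter-Fluor fluorescence read-out, 1 hr at 37C, added after 23hr compound exposure. Cells: 3T3 Gli1-Luc, an NIH/3T3 clone with stably integrated Gli1-Luc reporter, plated 4hr before compound.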

[15] = qHTS assay to identify small molecule antagonists of the sonic hedgehog signaling (Shh) pathway - cell viability counter screen (AID 1259367); note: nearly all actives have a fitted effect of over 55% in size; note: potency is the fitted concentration of half-maximal effect
How it was run: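 Tox21 library chemicals were tested on a Gli1-Luc NIH/3T3 clone (2,000 cells/well) stimulated by conditioned medium; viability was quantified as fluorescence from CellTiter-Fluor reagent added at 23 hr.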

[16] = qHTS assay to identify small molecule agonists of the sonic hedgehog signaling (Shh) pathway (AID 1259368; calls by dose curve; note: nearly all actives have a fitted effect of over 15% in size; note: potency is the fitted concentration of half-maximal effect)
How it was run: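 Stable NIH/3T3 Gli1-Luc reporter clone; 24 hr cpd exposure after a 4 hr settling period; luminescence endpoint.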

[17] = A CellTox Green Cytotoxicity Assay to monitor cytotoxicity in HEK293 cells - 16 hour (AID 1224888); note: nearly all actives have a fitted effect of over 35% in size
How it was run: as §1

[18] = qHTS RealTime-Glo MT Cell Viability Assay in HepG2 cells - 0 hour (AID 1224889); note: nearly all actives have a fitted effect of over 50% in size
How it was run: as §3

[19] = target: Androgen receptor (Homo sapiens) (UniProt P10275); assay: qHTS assay to identify small molecule antagonists of the androgen receptor (AR) signaling pathway using the MDA cell line in the presence of 0.5 nM R1881 (AID 1259243); note: nearly all actives have a fitted effect of over 50% in size
Sequence of Androgen receptor (Homo sapiens) (P10275 whole entry, looked up): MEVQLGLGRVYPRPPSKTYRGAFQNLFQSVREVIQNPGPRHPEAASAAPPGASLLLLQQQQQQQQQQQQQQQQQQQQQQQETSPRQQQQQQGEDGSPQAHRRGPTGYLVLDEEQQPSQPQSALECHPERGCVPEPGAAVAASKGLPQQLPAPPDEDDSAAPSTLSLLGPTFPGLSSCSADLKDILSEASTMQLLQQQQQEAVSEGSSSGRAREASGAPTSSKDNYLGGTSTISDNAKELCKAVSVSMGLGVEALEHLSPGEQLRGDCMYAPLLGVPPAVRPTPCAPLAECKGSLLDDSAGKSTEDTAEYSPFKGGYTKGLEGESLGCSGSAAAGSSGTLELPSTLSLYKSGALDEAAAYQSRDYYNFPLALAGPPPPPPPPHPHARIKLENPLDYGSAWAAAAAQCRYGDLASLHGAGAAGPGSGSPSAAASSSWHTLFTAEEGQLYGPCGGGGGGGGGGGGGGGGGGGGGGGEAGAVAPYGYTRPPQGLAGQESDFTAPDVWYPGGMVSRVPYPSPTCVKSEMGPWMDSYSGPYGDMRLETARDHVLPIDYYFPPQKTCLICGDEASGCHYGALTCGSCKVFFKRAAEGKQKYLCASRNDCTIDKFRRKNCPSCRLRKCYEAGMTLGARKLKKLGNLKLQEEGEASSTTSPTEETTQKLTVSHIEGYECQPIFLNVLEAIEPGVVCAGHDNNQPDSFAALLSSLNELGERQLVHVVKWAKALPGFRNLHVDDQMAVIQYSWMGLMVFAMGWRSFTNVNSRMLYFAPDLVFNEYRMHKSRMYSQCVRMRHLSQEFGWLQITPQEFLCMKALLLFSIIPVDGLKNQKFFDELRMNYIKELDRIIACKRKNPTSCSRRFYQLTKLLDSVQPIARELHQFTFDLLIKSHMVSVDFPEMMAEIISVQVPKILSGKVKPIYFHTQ
How it was run: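 Cells: MDA-kb2 (MMTV-luc). Stimulus: 0.5 nM R1881. Time: 16 hr, 37C, no CO2. Detection: ONE-Glo luminescence after 30 min at RT.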

[20] = qHTS RealTime-Glo MT Cell Viability Assay in HEK293 cells - 24 hour (AID 1224886); note: nearly all actives have a fitted effect of over 50% in size; note: potency is the fitted concentration of half-maximal effect
How it was run: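 Reads taken at 0, 8, 16, 24, 32 and 40 h from the same wells. HEK293 cells (600/well) carried RealTime-Glo reagents from seeding, with compound added after a 5 h settle at 37 C.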

Measured: Potency

CNCCCC12CCC(c3ccccc31)c1ccccc12
61.1 µM (active) and inactive: [10]
54.5 µM (active) and inactive: [9] | [15]
active: [1] 49 µM | [3] 34.7 µM and 23.9 µM | [5] 49 µM | [11] 7.94 µM | [14] 30.6 µM
not listed: [17] | [18] | [19] | [20]
inactive: all other assays above

CC(=O)Oc1ccccc1C(=O)Nc1ncc([N+](=O)[O-])s1
active: [8] 16.8 µM | [9] 11.1 µM and 11.9 µM | [12] 197 nM and 473 nM | [14] 22.1 µM and 26.6 µM | [15] 24.8 µM and 26.6 µM
not listed: [18] | [19] | [20]
inactive: all other assays above

NNc1ccc(C(=O)O)cc1
active: [12] 2.47 µM and 6.93 µM | [16] 5.5 µM
not listed: [10] | [11] | [19] | [20]
inactive: all other assays above

O=C(/C=C/C=C/c1ccc2c(c1)OCO2)N1CCCCC1
active: [12] 9.71 µM and 8.63 µM
not listed: [11] | [16] | [18] | [19] | [20]
inactive: all other assays above

Cc1ccc(C)c(O)c1C
not listed: [11] | [18] | [20]
inactive: all other assays above

CCOC(=O)C(C#N)=C(c1ccccc1)c1ccccc1
not listed: [10] | [19] | [20]
inactive: all other assays above

O=P(O)(O)O
not listed: [10] | [19] | [20]
inactive: all other assays above

NC=O
not listed: [10] | [11] | [18] | [19] | [20]
inactive: all other assays above

CC1=CCC(C(C)(C)O)CC1 (stereo not drawn)
inactive and 17.4 µM (active): [4]
inactive and 21.9 µM (active): [3]
not listed: [18] | [20]
inactive: all other assays above

CCC(C)OC(=O)c1ccc(O)cc1 (stereo not drawn)
not listed: [3] | [11] | [12] | [19] | [20]
inactive: all other assays above

O=C(/C=C/c1ccccc1)OCc1ccccc1
not listed: [18] | [19] | [20]
inactive: all other assays above

C#C[C@]1(O)CC[C@H]2[C@@H]3CCC4=Cc5oncc5C[C@]4(C)[C@H]3CC[C@@]21C
active: [1] 49 µM | [10] 30.6 µM
not listed: [5] | [6] | [18] | [19] | [20]
inactive: all other assays above

O=CCCCC=O
42.1 µM (active) and inactive: [20]
not listed: [3] | [19]
inactive: all other assays above

O=C1c2cccc(O)c2C(=O)c2c(O)cccc21
not listed: [6] | [10] | [12] | [18] | [19] | [20]
inactive: all other assays above

c1ccc2cc(Nc3ccc(Nc4ccc5ccccc5c4)cc3)ccc2c1
not listed: [10] | [11] | [18] | [20]
inactive: all other assays above

c1cc(N(CC2CO2)CC2CO2)ccc1OCC1CO1 (stereo not drawn)
active: [14] 61.1 µM | [15] 27.3 µM
not listed: [11] | [19] | [20]
inactive: all other assays above

CC(C)CC(C)(O)C#CC(C)(O)CC(C)C (stereo not drawn)
30 µM (active) and inactive: [15]
13.4 µM (active) and inactive: [14]
not listed: [10] | [11] | [18] | [19] | [20]
inactive: all other assays above

CC(=O)C1(C)CC2=C(CCCC2(C)C)CC1C (stereo not drawn)
not listed: [1] | [10] | [11] | [20]
inactive: all other assays above

CC(C)OB(OC(C)C)OC(C)C
not listed: [11] | [19] | [20]
inactive: all other assays above
